From PubChem
GRIN3A LBD mod: binders of NR3A ligand-binding domain, primary screen, biophysical, differential scanning fluorimetry, uHTS. Glutamate receptor ionotropic, NMDA 3A (GRIN3A) ligand-binding domain. NR3A LBD differential scanning fluorimetry, Tm shift; 0% = protein alone, 100% = glycine-bound protein. Tm shift relative to glycine control, % at 25 µM. 340,000 tested, 2.5% active. AID 1259313, 2017;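 active = melting temperature shift of at least 10% of the positive control shift, at one fixed dose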
Yeast superoxide: reduction of superoxide in aged yeast, primary screen, HTS | S. cerevisiae aged cells, superoxide DHE fluorescence; active compounds read low | superoxide response (% of plate mean), % at 10 µM | 330,000 tested, 0.18% active;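 active = superoxide response under a set limit, about three screen SD below normal, cut at about 65% in these data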;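 note: yeast aged for seven days with compound at 30 °C before DHE staining; 100% = average MFI of all compound-treated wells on the plate with controls excluded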
UBC13 inh: UBC13 polyubiquitin chain formation inhibitors, primary screen, biochemical, TR-FRET, uHTS; Ubiquitin-conjugating enzyme E2 N (Homo sapiens), P61088; inhibition, % at 20 µM; AID 485273, 2010; 330,000 tested, 0.47% active; in the data active = inhibition above about 45%, passing the limit was not always enough; inconclusive = no clear call, values can overlap the other calls
Target sequence (P61088 whole entry, looked up): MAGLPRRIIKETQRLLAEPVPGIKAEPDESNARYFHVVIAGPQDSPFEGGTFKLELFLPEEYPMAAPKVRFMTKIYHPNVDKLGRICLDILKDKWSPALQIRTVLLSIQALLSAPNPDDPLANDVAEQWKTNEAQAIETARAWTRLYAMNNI
dFosB activator: activators of delta FosB homodimer, primary screen, biochemical, fluorescence polarization, TAMRA-CDK5 oligo, single point; Protein FosB (Mus musculus), P13346; purified delta FosB; percent of positive-control signal above neutral wells; activation, % at 25 µM; 340,000 tested, 0.99% active; AID 493131, 2011;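 active = mean activation above about 17%, with every replicate also reaching it, limit read from the data, passing the limit was not always enough; inconclusive = only one of the two conditions met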
Target sequence (P13346 whole entry, looked up): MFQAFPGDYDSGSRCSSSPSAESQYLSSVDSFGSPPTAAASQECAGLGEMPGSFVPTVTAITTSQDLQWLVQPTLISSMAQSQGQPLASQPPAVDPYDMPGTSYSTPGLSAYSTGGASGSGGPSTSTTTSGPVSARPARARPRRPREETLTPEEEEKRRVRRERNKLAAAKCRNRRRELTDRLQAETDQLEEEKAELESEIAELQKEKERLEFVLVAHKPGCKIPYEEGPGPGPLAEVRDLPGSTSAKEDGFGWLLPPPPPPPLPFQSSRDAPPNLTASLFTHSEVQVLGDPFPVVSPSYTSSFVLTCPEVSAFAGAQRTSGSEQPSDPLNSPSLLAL
NALP1 yeast inh: NALP1 inflammasome inhibitors in reconstituted yeast, colorimetric, S. cerevisiae, triplicate retest; S. cerevisiae NALP1/ASC/caspase-1 growth, X-gal OD620, 72 h; inhibition, % at 10 µM; 280,000 tested, 0.61% active; in the data active = inhibition mostly above about 24%, no sharp cut-off; inactive = mostly below about 32%
* hit, by the source's call; i = inactive; ? = inconclusive; nt = not tested or not shown. Only some compounds are listed: those with a hit (about 4.3% of all), similar ones and a draw of the others.

SMILES | GRIN3A LBD mod | Yeast superoxide | UBC13 inh | dFosB activator | NALP1 yeast inh
COc1ccc(CCNC(=O)CCCn2c(SCC#N)nc3ccccc3c2=O)cc1OC | -4.5 | 100.7 | -4.8 | -0.1 | -2.6
CCOc1ccc(C(=O)NCCCCNC(=O)c2ccc(OCC)cc2)cc1 | 14.9* | 91.8 | -16.8 | -12.7 | 19.2
CN(C(=O)Cc1noc2ccccc12)c1ccccc1 | 11.9* | 106.2 | 5.6 | 0.9 | -11.4
O=C(N/N=C/c1ccc([N+](=O)[O-])o1)c1cc2c(ccc3ccccc32)o1 | -9.8 | nt | nt | 2.7 | 4.7
Nc1nc(Nc2ccccc2F)nc(N2CCOCC2)c1[N+](=O)[O-] | 15.4* | 105.1 | 1.5 | -8.2 | nt
Fc1ccccc1-c1nc(-c2ccc(Br)o2)no1 | -2.7 | 79.8 | 0.2 | -5.4 | 9.3
Cc1c(NC(=O)Nc2ccc(Cl)c(Cl)c2)sc(=S)n1C | 21.6* | 117.7 | 1.5 | 5.2 | nt
CCCC(=O)Nc1ccc(Nc2ccccc2)cc1 | 10.1* | 90.7 | -2.9 | 1.0 | 41.2
COc1ccc(/C=C/C(=O)Nc2ccccc2F)cc1S(=O)(=O)N1CCOCC1 | -3.1 | 86.3 | 1.2 | -7.8 | nt
COC(=O)c1ccccc1NS(=O)(=O)c1ccc(NC(C)=O)cc1 | -3.5 | 100.2 | 1.3 | -7.1 | -4.2
CC(c1ccco1)N(C(=O)c1cc(Cl)cc(Cl)c1)c1ccccn1 (stereo not given) | 1.3 | 101.3 | 5.8 | -7.5 | 2.7
CCOC(=O)c1c(N2C(=O)C=CC2=O)sc(C)c1C | 0.4 | 118.0 | -3.1 | -12.8 | 53.2*
Cc1ccc(C2CC2C(=O)NNC(=S)Nc2ccc(Cl)cc2)cc1 (stereo not given) | 11.7* | 101.0 | -18.3 | 7.3 | 10.5
O=C(CC(Sc1ccc(Br)cc1)C(=O)O)c1ccc(F)cc1 (stereo not given) | 1.6 | 100.4 | -10.1 | -63.3 | -6.5
Cc1cccn2cc(-c3cccc(NC(=O)c4cccs4)c3)nc12 | 23.3* | 87.8 | 2.0 | 8.3 | 2.2
O=c1cc(-c2ccc(O)c(O)c2)oc2cc(O[C@@H]3O[C@H](CO)[C@@H](O)[C@H](O)[C@H]3O)cc(O)c12 | 2.3 | 91.6 | 27.0 | 18.7* | nt
COc1cc(/C=N/NS(=O)(=O)c2ccc3ccccc3c2)ccc1OCCN1CCOCC1 | 15.0* | 101.1 | -14.4 | -4.9 | 25.1
O=C(Nc1ccc(S(=O)(=O)N2CCCC2)cc1)Nc1ccc(F)cc1F | 36.9* | 102.8 | 8.7 | -4.9 | 1.9
O=C(Cc1cccc2ccccc12)NC(NC(=S)Nc1ccccc1Cl)C(Cl)(Cl)Cl (stereo not given) | 19.5* | 119.4 | 3.6 | 10.7 | 17.9
CCOC(=O)CCC(=O)O[C@H]1[C@H](O[C@@H]2[C@@H](C)[C@H](O[C@H]3C[C@@](C)(OC)[C@@H](O)[C@H](C)O3)[C@@H](C)C(=O)O[C@H](CC)[C@@](C)(O)[C@H](O)[C@@H](C)C(=O)[C@H](C)C[C@@]2(C)O)O[C@H](C)C[C@@H]1N(C)C | 0.6 | 88.6 | nt | -8.5 | 91.7*
CSC(=NS(=O)(=O)c1ccc(N)cc1)NS(=O)(=O)c1cccs1 | -2.0 | nt | nt | 0.3 | nt
COc1cccc(C(=O)Nc2nc(-c3ccc4c(c3)OCO4)cs2)c1 | 25.3* | 93.0 | 16.0 | -4.3 | 41.0
CCN(CC)S(=O)(=O)c1ccc(N2CCOCC2)c(NC(=O)c2c3c(nc4ccccc24)CCC3)c1 | -1.4 | 89.6 | -14.8 | -2.5 | 1.3
CCOC(=O)c1ccc(NC(=O)c2ccc(NS(C)(=O)=O)cc2)cc1 | 15.9* | 116.9 | -2.4 | -13.5 | -2.1
Cc1ccc(N2C(=O)C3C4C=CC(CNC(=S)Nc5ccc(Cl)cc5)(O4)C3C2=O)cc1 (stereo not given) | 11.7* | 88.5 | -7.2 | -7.1 | 18.2
SMILES | GRIN3A LBD mod | Yeast superoxide | UBC13 inh | dFosB activator | NALP1 yeast inh
O=C(OCC(=O)c1c[nH]c2ccccc12)c1cc2ccccc2cc1O | 32.2* | 111.0 | 2.0 | 13.0 | 17.3
N#Cc1ccc(-c2ccc(OCC(=O)NCCc3ccccc3)cc2)cc1 | 3.4 | 99.0 | 2.9 | 0.1 | 24.7
Cc1ccc2nc(N/N=C\c3ccc([N+](=O)[O-])o3)nc(-c3ccccc3)c2c1 | -8.3 | 117.9 | -142.8 | -0.5 | -5.2
CC(C)Oc1ccc(C(=O)N(CN2CCCC2=O)c2ccc(F)cc2)cc1 | -2.1 | 113.1 | -4.3 | -7.2 | 40.7*
O=[N+]([O-])c1ccc(NC(=S)NCCc2ccc(Cl)cc2)cc1 | 31.1* | 110.0 | 7.1 | -9.2 | 23.7
CCc1c(C)[nH]n(-c2nc(-c3ccccc3)cs2)c1=O | -2.4 | 89.3 | -9.4 | -1.9 | -10.3
COc1cc(-c2ccc(Nc3ccccc3C(=O)O)c(OC)c2)ccc1Nc1ccccc1C(=O)O | 38.5* | nt | -3.1 | -16.0 | nt
COc1cc(/C=N/NC(=O)c2cccc([N+](=O)[O-])c2)ccc1OCc1ccccc1 | 22.2* | 97.9 | -13.9 | -4.4 | 7.7
COc1ccc(NC(=O)/C=C/c2cccc(C(F)(F)F)c2)cn1 | 11.4* | 89.1 | -3.0 | -16.9 | 25.0
O=C(NCC(=O)N1CCN(S(=O)(=O)c2ccccc2)CC1)c1ccc2ccccc2c1 | -4.8 | 87.0 | 0.7 | -8.5 | nt
COc1ccc(NC(=O)COc2cc(C)cc(C)c2)cc1S(=O)(=O)N1CCCCC1 | 23.5* | 97.5 | -5.0 | -22.3 | nt
CC(Sc1nnc(C(F)(F)F)n1C)C(=O)Nc1ccc(S(N)(=O)=O)cc1 (stereo not given) | -1.2 | 86.5 | 8.1 | 0.2 | -3.5
O=c1[nH]c2ccccc2nc1C(F)(F)F | -0.9 | i | 14.9 | 0.6 | 37.3*
CC(C)c1ccc(NC(=O)COC(=O)[C@@H]2CCCN2C(=O)c2cccs2)cc1 | 2.4 | 87.2 | 4.9 | -15.4 | nt
O=C(NC1CCCCC1)C1CCN(S(=O)(=O)c2cccc3nonc23)CC1 | -0.7 | 93.0 | -5.5 | -1.4 | 10.2
Oc1ccc(N=Nc2n[nH]c(-c3ccccc3)n2)cc1 | 10.2* | 86.6 | -118.0 | -5.5 | 17.1
COC(=O)C(CC(=O)c1ccc(Cl)cc1)c1ccccc1 (stereo not given) | 1.9 | nt | nt | -8.2 | nt
NS(=O)(=O)c1cc(C(=O)OCC(=O)N2CCOCC2)ccc1Cl | 1.3 | 93.4 | 7.6 | -8.8 | -5.5
COc1ccc(NC(=O)/C=C/c2ccc(OC(F)F)cc2)cn1 | 3.4 | 98.3 | -10.3 | -8.8 | 20.1
C=CCNC(=O)C(=O)Nc1cc2c3c(c1)CCC(=O)N3CCC2 | -10.9 | 108.2 | -8.5 | 4.7 | 12.8
COc1ccc(C(=O)/C=C2/Sc3cc4c(cc3N2C)OCO4)cc1 | -2.4 | 97.5 | -0.1 | -7.7 | 32.6
COc1cccc(OCC(O)CNC(=O)c2oc3ccc(C)cc3c2C)c1 (stereo not given) | -1.8 | 105.0 | -2.2 | -7.6 | 3.2
O=Cc1ccc(-c2cc(Cl)ccc2Cl)[nH]1 | -1.3 | 103.2 | -10.0 | 4.1 | 9.2
O=C(Nc1nc2ccccc2[nH]1)c1ccc([N+](=O)[O-])cc1 | -0.6 | 100.0 | 3.6 | 3.8 | 7.9
CCNC(=S)Nc1ccc(-c2nc3ccccc3[nH]2)cc1 | 27.7* | 87.8 | 12.3 | -3.4 | -2.6
